# Laboratory results from PubChem BioAssay.
# A number with no mark means an inactive call. For some of these results: Entries with a potency or affinity are not part of this list. Activity calls are given as the source filed them. Unless noted, how the calls were made is not given here.
# Experiments:
# [1] = antimalarial activity against Dd2 strain (AID 2302;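 active means growth inhibition above 50% at the single 2 µM test dose, taken to imply half-maximal potency below 2 µM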;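 further: 0% = DMSO untreated growth and 100% = chloroquine plus artemisinin killed control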); details: P. falciparum Dd2 in RBCs, LDH growth readout, 72 h; at 2 µM; stronger effect = higher value
# [2] = human hepatoma cell viability loss – ATP luminescence, cytotoxicity control for P. falciparum antimalarial project, primary screen (AID 2303;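 active means inhibition above 50%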;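 further: 0% = DMSO wells and 100% = digitonin-killed cells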); details: HepG2 viability, 24-48 h, at 10 µM, stronger effect = higher value
# [3] = molecular target: L-lactate dehydrogenase (Plasmodium falciparum (isolate CDC / Honduras)) (UniProt Q27743); experiment: PfLDH activity inhibition – cell lysate, 3D7 strain, counter-screen for P. falciparum growth inhibition project (AID 2304);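 further: 0% = vehicle and 100% = reference inhibitor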; details: P. falciparum 3D7 crude extract, LDH APAD/NBT absorbance; at 2 µM; stronger effect = higher value
# [4] = inhibition of 3D7 malaria parasite growth – strain 3D7 (AID 2306);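 further: 0% = DMSO wells and 100% = chloroquine plus artemisinin control wells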; details: P. falciparum 3D7 erythrocytic growth, LDH absorbance, 72 h; at 2 µM; stronger effect = higher value
# [5] = molecular target: Calcium-dependent protein kinase 1 (Plasmodium falciparum (isolate 3D7)) (UniProt P62344); experiment: PfCDPK1 kinase inhibitors, biochemical, TCAMS library (AID 1159585; cut-off not given, nearly all actives have IC50 up to about 0.98 µM;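 further: inhibitors leave more ATP so luminescence rises with inhibition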); details: recombinant PfCDPK1, Kinase-Glo ATP depletion luminescence
# [6] = molecular target: Plasmodium falciparum protein kinase 6 (PK6, PF3D7_1337100) (UniProt Q8IDW1); experiment: PfPK6 kinase inhibitors, biochemical, TCAMS library (AID 1159586); details: recombinant PfPK6, Kinase-Glo ATP depletion luminescence
# [7] = molecular target: Protein kinase 7 (PK7), Plasmodium falciparum 3D7 (PF3D7_0213400) (UniProt Q7YTF7); experiment: inhibition of Plasmodium PK7 catalytic activity – biochemical, TCAMS antimalarial set, Kinase-Glo luminescence (AID 1159587); details: recombinant PfPK7, Kinase-Glo ATP depletion luminescence
# [8] = molecular target: Calcium-dependent protein kinase 4 (Plasmodium falciparum (isolate 3D7)) (UniProt Q8IBS5); experiment: PfCDPK4 kinase inhibitors, biochemical, TCAMS library (AID 1159588; cut-off not given, nearly all actives have IC50 up to about 0.91 µM); details: recombinant PfCDPK4, Kinase-Glo ATP depletion luminescence
# Calcium-dependent protein kinase 4 (Plasmodium falciparum (isolate 3D7)), sequence (Q8IBS5 whole entry, looked up): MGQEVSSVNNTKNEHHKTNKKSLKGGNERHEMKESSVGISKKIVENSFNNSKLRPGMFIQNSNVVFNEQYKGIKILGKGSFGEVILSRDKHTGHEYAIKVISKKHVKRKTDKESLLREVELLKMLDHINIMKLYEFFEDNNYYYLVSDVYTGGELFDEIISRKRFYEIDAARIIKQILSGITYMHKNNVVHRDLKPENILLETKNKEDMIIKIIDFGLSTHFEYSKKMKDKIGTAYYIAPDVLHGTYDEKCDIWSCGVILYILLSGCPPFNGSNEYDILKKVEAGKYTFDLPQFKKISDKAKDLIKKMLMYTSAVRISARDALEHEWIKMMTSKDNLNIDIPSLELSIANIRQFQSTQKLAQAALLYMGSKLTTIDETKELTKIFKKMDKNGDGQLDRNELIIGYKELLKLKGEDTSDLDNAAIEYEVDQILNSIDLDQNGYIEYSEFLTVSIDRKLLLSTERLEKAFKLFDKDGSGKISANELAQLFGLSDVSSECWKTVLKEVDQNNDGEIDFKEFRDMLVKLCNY
# Calcium-dependent protein kinase 1 (Plasmodium falciparum (isolate 3D7)), sequence (P62344 whole entry, looked up): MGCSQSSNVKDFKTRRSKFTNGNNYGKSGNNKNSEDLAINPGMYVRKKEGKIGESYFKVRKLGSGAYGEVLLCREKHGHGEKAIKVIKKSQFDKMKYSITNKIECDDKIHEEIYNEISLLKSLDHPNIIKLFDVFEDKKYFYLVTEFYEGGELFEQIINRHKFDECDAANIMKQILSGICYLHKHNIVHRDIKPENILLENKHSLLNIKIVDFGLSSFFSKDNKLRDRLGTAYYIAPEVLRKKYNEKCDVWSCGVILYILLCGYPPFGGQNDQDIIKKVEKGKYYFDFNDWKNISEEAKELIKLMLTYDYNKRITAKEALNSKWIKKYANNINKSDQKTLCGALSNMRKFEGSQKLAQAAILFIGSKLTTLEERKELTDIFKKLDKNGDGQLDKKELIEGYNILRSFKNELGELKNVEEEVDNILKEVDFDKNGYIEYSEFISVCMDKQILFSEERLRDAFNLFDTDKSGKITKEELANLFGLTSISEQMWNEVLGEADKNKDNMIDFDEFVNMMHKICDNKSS
# Protein kinase 7 (PK7), Plasmodium falciparum 3D7 (PF3D7_0213400), sequence (Q7YTF7 1-343): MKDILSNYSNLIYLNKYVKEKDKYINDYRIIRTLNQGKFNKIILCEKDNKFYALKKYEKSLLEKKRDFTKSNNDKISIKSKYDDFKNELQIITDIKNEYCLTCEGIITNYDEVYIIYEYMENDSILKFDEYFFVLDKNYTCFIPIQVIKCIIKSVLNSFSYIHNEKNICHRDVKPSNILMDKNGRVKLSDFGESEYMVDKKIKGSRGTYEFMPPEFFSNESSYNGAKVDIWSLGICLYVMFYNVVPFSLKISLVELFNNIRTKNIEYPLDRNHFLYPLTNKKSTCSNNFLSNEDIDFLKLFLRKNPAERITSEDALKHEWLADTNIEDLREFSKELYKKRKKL
# Plasmodium falciparum protein kinase 6 (PK6, PF3D7_1337100), sequence (Q8IDW1 1-305): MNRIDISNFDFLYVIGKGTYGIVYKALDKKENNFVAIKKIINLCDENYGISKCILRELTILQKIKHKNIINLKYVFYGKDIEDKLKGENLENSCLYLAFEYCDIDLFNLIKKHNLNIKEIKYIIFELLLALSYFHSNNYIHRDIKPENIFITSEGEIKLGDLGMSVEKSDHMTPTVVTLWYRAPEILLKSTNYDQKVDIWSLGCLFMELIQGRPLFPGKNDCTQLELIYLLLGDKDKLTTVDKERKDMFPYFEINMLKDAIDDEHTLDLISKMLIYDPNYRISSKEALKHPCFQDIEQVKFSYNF
# L-lactate dehydrogenase (Plasmodium falciparum (isolate CDC / Honduras)), sequence (Q27743 whole entry, looked up): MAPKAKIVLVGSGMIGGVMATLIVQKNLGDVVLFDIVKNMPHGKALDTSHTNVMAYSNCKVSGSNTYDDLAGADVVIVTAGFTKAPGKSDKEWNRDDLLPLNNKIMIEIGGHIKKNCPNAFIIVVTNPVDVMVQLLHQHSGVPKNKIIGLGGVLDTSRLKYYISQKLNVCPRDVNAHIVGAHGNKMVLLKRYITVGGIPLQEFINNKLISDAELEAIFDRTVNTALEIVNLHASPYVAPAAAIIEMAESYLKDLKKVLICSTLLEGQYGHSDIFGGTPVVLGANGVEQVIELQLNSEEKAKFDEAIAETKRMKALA
SMILES,growth inhibition [1],inhibition [2],inhibition [3] [%],growth inhibition [4],outcome [5],outcome [6],outcome [7],outcome [8]
c1ccc(CCNc2ccnc(Nc3ccc4cn[nH]c4c3)n2)cc1,100% (active),54% (active),-3,101% (active),inactive,inactive,inactive,inactive
Cc1cccc2[nH]c(-c3ccc(-c4ccc(CNCCN5CCNCC5)cc4)s3)nc12,-2%,30%,3,88% (active),inactive,inactive,inactive,inactive
CN(C)c1ccc(-c2ccc(C(=O)NC3CCN(Cc4ccc(C(C)(C)C)cc4)CC3)s2)cc1,59% (active),35%,-4,95% (active),inactive,inactive,inactive,inactive
CC(C)(C)c1ccc(C(=O)Nc2ccc3nc4c(c(N)c3c2)CCCC4)cc1,99% (active),21%,-4,100% (active),inactive,inactive,inactive,inactive
COc1ccccc1C1CCN(C2CCC(NC(=O)/C=C/c3ccc(C(F)(F)F)cc3F)CC2)CC1 (stereo not given),2%,63% (active),2,95% (active),inactive,inactive,inactive,inactive
O=C(/C=C/c1ccc(Cl)c(Cl)c1)N1CCC(NCc2ccc3[nH]ccc3c2)CC1,1%,44%,-2,97% (active),inactive,inactive,inactive,inactive
O=C1OC2(CN1CC1CCN(Cc3ccc(O)cc3Cl)C1)c1ccccc1-c1ccccc12 (stereo not given),84% (active),16%,2,84% (active),inactive,inactive,inactive,inactive
Cc1cc(N)nc2ccc(-c3ccc(CN)cc3)cc12,93% (active),4%,-3,100% (active),inactive,inactive,inactive,inactive
O=c1cc(NCCCNCc2sc(Br)nc2Br)[nH]c2ccccc12,44%,1%,-2,92% (active),inactive,inactive,inactive,inactive
CCNC(=O)N[C@@H]1CN[C@@H](C#Cc2cc3c(Nc4ccc(OCc5cccc(F)c5)c(Cl)c4)ncnc3s2)C1,27%,-2%,0,85% (active),inactive,inactive,inactive,inactive
COc1ccc(N2CCN(CCCCNC(=O)c3ccc(/C=C/c4ccc(Cl)c(Cl)c4)cc3)CC2)c(OC)c1,51% (active),51% (active),-8,101% (active),inactive,inactive,inactive,inactive
Clc1ncccc1-c1nc(NCCC(c2ccccc2)c2ccccc2)no1,82% (active),12%,3,94% (active),inactive,inactive,inactive,inactive
Nc1c(C(=O)NCCCCN2CCN(c3nsc4ccccc34)CC2)sc2ccccc12,-6%,26%,-5,86% (active),inactive,inactive,inactive,inactive
COc1ccc(F)cc1-c1ccc(C(=O)N2CCCN(c3ccc(C(F)(F)F)cn3)CC2)cc1,100% (active),4%,-3,101% (active),inactive,inactive,inactive,inactive
CN1CCN(c2ccc(-c3cc(-c4cc(F)c(F)c(F)c4)cnc3N)cc2)CC1,12%,58% (active),-4,88% (active),inactive,inactive,inactive,inactive
O=C(NCc1cccc2ccccc12)C(c1cc2ccccc2o1)N1CCN(C(c2ccccc2)c2ccccc2)CC1 (stereo not given),90% (active),-3%,-2,99% (active),inactive,inactive,inactive,inactive
Oc1ccc(CCCNc2nc(NCc3cccc4ccccc34)nc(N3CCCNCC3)n2)cc1,62% (active),98% (active),-2,96% (active),inactive,inactive,inactive,inactive
COc1ccc(N2CCN(CCCOc3ccc(NC(=O)c4cc(Cl)cc(Cl)c4)cc3)CC2)c(OC)c1,41%,38%,2,100% (active),inactive,inactive,inactive,inactive
COc1ccc(N2CCN(CCCCNC(=O)c3ccc(NC(=O)c4ccc(C(F)(F)F)cc4)cc3)CC2)c(OC)c1,8%,4%,6,100% (active),inactive,inactive,inactive,inactive
Fc1cccc(Cn2ncc3cc(Nc4ncnc5sc(C#Cc6ncc[nH]6)cc45)ccc32)c1,30%,31%,0,101% (active),inactive,inactive,inactive,inactive
